# The list is not random: actives were taken first. Their share in the collection is about 15%.
# ELG1 DNA repair: qHTS screen for small molecules that inhibit ELG1-dependent DNA repair in human embryonic kidney (HEK293T) cells expressing luciferase-tagged ELG1; actives 2.3% (n = 330,000); Potency, µM (top dose mostly 46.1 µM), inactives show at the highest dose activity change, negative = inhibition, actives largely listed as inhibitors; HEK293T ELG1-luciferase reporter, luminescence, 16 h; DNA damage induced by 5-fluorouridine; also: nearly all actives have a fitted effect of over 55% in size
#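 HEK293T cells expressing luciferase-tagged ELG1 (2,000/well) received 5-Fluorouridine plus compound or DMSO for 16 hr at 37 °C. Luciferase was read by ONE-Glo luminescence after 30 min at room temperature.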
# DT40 TDP1 CPT: qHTS for Inhibitors of human tyrosyl-DNA phosphodiesterase 1 (TDP1): qHTS in cells in presence of CPT; chicken DT40 Tdp1-/-;hTDP1 cells + 20 nM CPT, ATP luminescence, 48 h; Potency, µM (highest dose often 46.2 µM), inactives show top-dose activity change, negative = growth inhibition, hits mostly inhibitors; actives 12% (n = 420,000); also: nearly all actives have a fitted effect of over 55% in size
#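 Cell growth measured by CellTiter-Glo luminescence after a minimum 48 h, 37 C compound exposure with 20 nM CPT in Tdp1-knockout DT40 cells stably expressing hTDP1, seeded 400/well; qHTS titration format.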
# DT40 TDP1 no CPT: qHTS for Inhibitors of human tyrosyl-DNA phosphodiesterase 1 (TDP1): qHTS in cells in absence of CPT | DT40 Tdp1-/- hTDP1 cells, no CPT, ATP luminescence, 48 h | Potency, µM (highest dose often 46.2 µM), for inactives: top-dose activity change, negative = growth inhibition, actives largely listed as inhibitors | actives 15% (n = 420,000); also: nearly all actives have a fitted effect of over 55% in size
#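 Growth of hTDP1-complemented DT40 Tdp1-knockout cells is measured by ATP luminescence after at least 48 hr compound exposure at 37 °C, with DMSO substituting for the 20 nM CPT used in the parallel screen.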
# Gal4-VP16 FLuc: VP16 counterscreen qHTS for inhibitors of ROR gamma transcriptional activity. Drosophila S2 Gal4-VP16 UAS-luciferase, luminescence, 20 h. Potency, µM (series often up to 53.6 µM), without a hit: at the top dose activity, negative = inhibition, most hits filed as inhibitors. actives 3.5% (n = 310,000). AID 2546, 2010;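 also: Gal4-VP16 expression switched on by copper sulfate through the metallothionein promoter; nearly all actives have a fitted effect of over 50% in size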
# RORg inh: qHTS for inhibitors of ROR gamma transcriptional activity; Drosophila S2 Gal4-RORgamma UAS-luciferase reporter, 20 h; actives 5.4% (n = 310,000); Potency, µM (top dose mostly 53.6 µM), inactives show at the highest dose activity change, negative = inhibition, usual class: inhibitors; also: nearly all actives have a fitted effect of over 60% in size
# Target sequence (P51450 whole entry, looked up, the tested form may be a part): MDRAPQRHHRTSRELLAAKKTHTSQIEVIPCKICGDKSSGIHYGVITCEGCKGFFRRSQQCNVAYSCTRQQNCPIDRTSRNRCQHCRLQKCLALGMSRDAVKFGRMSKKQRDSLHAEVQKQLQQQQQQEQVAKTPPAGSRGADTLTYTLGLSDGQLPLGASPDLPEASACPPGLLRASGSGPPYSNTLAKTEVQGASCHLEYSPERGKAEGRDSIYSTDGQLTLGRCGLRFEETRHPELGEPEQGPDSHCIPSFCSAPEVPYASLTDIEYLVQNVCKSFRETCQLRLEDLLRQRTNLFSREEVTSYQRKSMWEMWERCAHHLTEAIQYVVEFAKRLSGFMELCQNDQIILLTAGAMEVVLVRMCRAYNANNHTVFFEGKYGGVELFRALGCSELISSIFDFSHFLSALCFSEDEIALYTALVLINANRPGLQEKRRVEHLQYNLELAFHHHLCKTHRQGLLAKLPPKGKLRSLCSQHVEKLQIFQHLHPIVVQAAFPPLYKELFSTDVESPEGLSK
#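 Luciferase reporter read in Schneider cells carrying Gal4-RORγ (mouse) and UAS-Photinus luciferase; cells given compound 1 h before 700 uM copper sulfate induction, then incubated 20 h at ambient temperature.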
# ALOX12 inh: Primary qHTS assay for inhibitors of human arachidonate 12S-lipoxygenase (ALOX12): Round 2; purified 12hLO, xylenol orange hydroperoxide absorbance; Potency, µM (series often up to 108 µM), for the others: at the highest dose activity change, negative = inhibition, actives largely listed as inhibitors; actives 1.1% (n = 580,000); AID 1671190, 2021
#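 Purified human 12hLO at 150 nM in 25 mM Hepes, 0.01% Triton X-100, pH 7.0, preincubated 15 min at room temperature with compound. Reaction started with 40 uM arachidonic acid, 30 min at room temperature. Hydroperoxide measured by Fe-xylenol orange, 573/405 nm absorbance ratio.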
# * marks the source's active call; other numbers are inactive results; ? = inconclusive; . = no result shown; ! = repeats disagree; [ ] = another dose, or the depositor's remark. Calls follow the shape of the dose curve; as a rule, active = well fitted curve in the direction sought with a large enough effect; inconclusive = small, poorly fitted or top-dose-only effect, or another doubt; inactive = no such curve, though single readings can be large; an effect the other way counts as inactive or inconclusive. % is scaled to controls: 0 for no effect and ±100 for the full control effect; potency is read from the fitted curve at half-maximal effect.
SMILES,ELG1 DNA repair,DT40 TDP1 CPT,DT40 TDP1 no CPT,Gal4-VP16 FLuc,RORg inh,ALOX12 inh
COC(=O)/C=C1/S/C(=N/NC(=O)c2ccccc2)NC1=O,6%,5%,9%,0%,2.8µM*,6%
O=[N+]([O-])c1ccc2[nH]c(O)c(N=NC(=S)NCC3CCCO3)c2c1 (stereo not drawn),4%,?,15µM*,?,4µM*,0%
O=C1CSC(=S)N1Cc1ccccc1,.,?,21µM*,.,.,-19%
CCOc1ccccc1CNC(=O)C(C)C1CCOCC1 (stereo not drawn),.,.,.,.,.,42%
CNC(=O)Cn1nc(-c2ccc(C)cc2)c2ccccc2c1=O,8%,?,15µM*,1%,?,23%
COc1ccc(CN2CC(=O)N(c3ccc(Cl)cc3)C2=S)cc1OC,?,?,?,-3%,14%,0%
Cc1nc(N2CCOCC2)c2c(C)c(C(=O)Nc3ccc(F)cc3F)sc2n1,?,-28%,?,?,-2%,-2%
O=C(NNc1nccc(C(F)(F)F)n1)Nc1cccc(Cl)c1,-12%,3%,2%,5%,7%,.
COc1ccc(-n2cc(CNCCc3cscn3)c(-c3ccccc3Cl)n2)cc1,-1%,16µM*,12µM*,4%,0%,-27%
CCCCn1nc(C(=O)Nc2ccc(-n3cnnn3)cc2)c2ccccc2c1=O,7.3µM*,?,-19%,.,.,-2%
CCC1=NN(C(=O)Cc2ccc([N+](=O)[O-])cc2)C(O)(C(C)(C)C)C1 (stereo not drawn),3%,-14%,-22%,-9%,8.9µM*,1%
COC(=O)[C@@H](C)NC(=O)[C@H]1CN(C(=O)Nc2ccccc2)CCN1C(=O)NC(C)C,.,.,.,.,.,24%[176 µM]
Cc1c(C(=O)NCc2ccc(C(F)(F)F)cc2)sc(=O)n1Cc1ccc(S(=O)(=O)N(C)C)cc1,.,23µM*,23µM*,.,.,14%
O=C(Nc1cccc(S(=O)(=O)C(F)F)c1)c1ccc(S(=O)(=O)N2CCCCC2)cc1,13µM*,?,?,-16%,?,-15%
O=C(NCc1nnc2ccc(-c3ccccc3)nn12)c1cc(Cl)ccc1F,.,.,.,.,.,8%
Cc1ccc(-c2cc(C(=O)Nc3nnc(C)s3)[nH]n2)c(O)c1,.,.,.,.,.,-25%
O=C(CC1CC2CCC1C2)N1CCN(S(=O)(=O)c2ccccc2[N+](=O)[O-])CC1 (stereo not drawn),-27%,?,?,.,.,-14%
CN(Cc1ccccc1)C(=O)C1CCCN(Cc2cccc(Cl)c2)C1 (stereo not drawn),1%,?,23µM*!,1%,15%,?
Cc1cccc(NC(=O)CN2C(=O)N/C(=C/c3ccc(C)o3)C2=O)c1,?,-14%,-30%,18µM*,?,?
Cn1c(/C=C/c2ccc(Br)cc2)nc2ccccc2c1=O,?,?,18µM*,-12%,26%,0%
O=C(c1cc(S(=O)(=O)N2CCOCC2)ccc1Cl)N1CCc2ccccc2C1,-10%,-30%,?,10%,7%,6%
O=C(c1ccccc1OC(F)(F)F)N1CCC2(CC1)CC(O)CCO2 (stereo not drawn),.,.,.,.,.,20%
COc1ccc(-c2nsc(NC(=O)C(C)Oc3ccc(Cl)c(C)c3)n2)cc1 (stereo not drawn),.,23µM*,?,.,.,-13%
O=C(c1ccc(Oc2ccc(C(F)(F)F)cc2[N+](=O)[O-])cc1)N1CCOCC1,3%,?,15µM*,-2%,?,0%
CCOc1ccccc1NC(=O)C1CCCN(S(=O)(=O)c2ccc3c(c2)CCCN3C(C)=O)C1 (stereo not drawn),.,26µM*,15µM*,.,.,10%
SMILES,ELG1 DNA repair,DT40 TDP1 CPT,DT40 TDP1 no CPT,Gal4-VP16 FLuc,RORg inh,ALOX12 inh
CC1(C)CC(=O)c2cc(OCC(=O)NCCCN3CCN(c4ccc(F)cc4)CC3)ccc2O1,?,11µM*,?,-10%,12%,-5%
CCOC(=O)C1=CN(CC(=O)Nc2cc(C)ccc2C)S(=O)(=O)N=C1C,.,.,.,.,.,21%
COc1cc(CNc2nc3ccccc3n2Cc2ccccc2)ccc1O,.,-30%,?,.,.,12%
COc1ccc(/C=N/NC(=O)c2cc(-c3ccc(C)cc3C)nc3ccccc23)cc1COC(C)=O,1%,?,1.5µM*,0%,?,-14%
O=C1N/C(=C/c2ccc(Br)cc2)C(O)=C1C=NCc1ccccc1,?,2.9µM*,2.3µM*,-9%,25%,0%
O=C(O)c1ccccc1C=NNc1ccccn1,.,0%,0%,.,.,?
CNC(=O)[C@@H]1C[C@H](Oc2ccccc2)CN1C(=O)c1cc(-c2ccc(C)cc2)n[nH]1,.,.,.,.,.,14%
COc1ccc(N/C=C\C(=O)c2ccc3ccccc3c2)cc1,?,-7%,-4%,11%,-29%,0%
CC(=O)NNc1nc(-c2ccccc2)cs1,-6%,21µM*,?,-6%[10 µM],2%,-19%
COCCOC(=O)c1c(N)n(CCCN2CCOCC2)c2nc3ccccc3nc12,-11%,13%,1%,3%,-23%,?

# Screening results as filed in PubChem BioAssay.
